Measurements published in article PMC6212790, “How bacterial xenogeneic silencer rok distinguishes foreign from self DNA in its resident genome”.
The full ranking holds about 33,000 sequences; the median of “e-score” is about -0.037, and the highest 2% start at about 0.34. This is one part of a sample in which the highest values are shown more often than they occur.

Biological target: T1, GST-Rok (full length) (Bacillus subtilis subsp. subtilis str. …, UniProt O34857 1-191)
T1 sequence: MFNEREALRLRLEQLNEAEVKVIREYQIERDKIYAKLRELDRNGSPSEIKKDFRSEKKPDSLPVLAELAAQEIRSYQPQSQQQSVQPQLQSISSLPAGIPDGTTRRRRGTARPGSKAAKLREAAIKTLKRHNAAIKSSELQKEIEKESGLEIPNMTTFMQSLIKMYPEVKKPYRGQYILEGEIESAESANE
Test: protein binding microarray; Rok is a gene silencer of Bacillus subtilis; high values mean tight binding
Conditions: protein: recombinant; tags: GST (pTH5325, pDEST15-Magic modified); dsDNA, one strand shown
How it was run: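 Every oligonucleotide joins a 25-mer constant primer to a 35-mer variable part drawn from a de Bruijn sequence of order 10, so each non-palindromic 8-mer appears at least 32 times and each palindromic 8-mer 16 times. The preference for every 8-mer is reported as a unitless, rank-based enrichment score (E-score). This score spans 0.5 for the most favored 8-mer to −0.5 for the most disfavored.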

Sequence	binding signal
AAATCTAC	0.398 E-score
GGTAGCTA	0.341 E-score
ATCGAAAC	0.0448 E-score
AATAGAGA	0.239 E-score
TTAGAAAA	0.185 E-score
AATTGTAC	0.341 E-score
TGGCGCAA	-0.0245 E-score
AAGTTACA	0.18 E-score
TAAGAGCA	-0.127 E-score
CGAAATTC	0.341 E-score
ACTTGTAC	0.345 E-score
CGGGTACA	0.154 E-score
CAAGTTAA	0.0371 E-score
AGTCAGCC	-0.00495 E-score
AAAATTAC	0.248 E-score
ATAAAATA	0.426 E-score
GTTAACTA	0.359 E-score
ATATTCTA	0.424 E-score
CCGGCGAA	-0.00971 E-score
CCGCTCAG	-0.0853 E-score
AACTATCA	0.417 E-score
AGTGGGCA	-0.0765 E-score
AGCTATCA	0.336 E-score
AGGCCTCA	-0.155 E-score
ACCTAATA	0.176 E-score

Sequence	binding signal
ATTATATA	0.468 E-score
GACTACGA	0.079 E-score
AGTAGAAT	0.42 E-score
CCAAACTA	0.364 E-score
AAATATTT	0.337 E-score
CATCTTAG	0.118 E-score
CGAACTAG	0.319 E-score
GTCGCTTA	-0.0639 E-score
CAAGGTCG	-0.126 E-score
AGTACGTA	0.332 E-score
GCTACAGC	0.0848 E-score
CAGTTTTC	0.0134 E-score
ATAGCTAG	0.273 E-score
GATAGCAA	0.189 E-score
AAGCAGAA	0.142 E-score
ATATACGA	0.23 E-score
GAGTAATA	0.318 E-score
CTATGTAA	0.185 E-score
GATAGATA	0.368 E-score
AAATTTAG	0.163 E-score
CAACTGAA	-0.0305 E-score
ACAGGAGT	0.0409 E-score
AACCTATA	0.239 E-score
AAATAGCG	0.0843 E-score
AAATACAT	0.348 E-score

Sequence	binding signal
AGGTAGAA	0.419 E-score
ATTGTACG	0.266 E-score
AGTTACCC	0.179 E-score
AACGGTCT	-0.0396 E-score
AGATAAGG	0.0533 E-score
AGTATAAA	0.278 E-score
AGGAGTCC	-0.0508 E-score
TAGCAGGA	-0.0921 E-score
CCACTACA	0.0814 E-score
GCCCACTA	0.00538 E-score
TAATTTAA	0.356 E-score
ACGAAACC	-0.0947 E-score
AGGAATGC	-0.0829 E-score
AATATTCG	0.255 E-score
CGTAGCGA	0.0631 E-score
ATAGTTTC	0.398 E-score
AAGTCTGA	-0.121 E-score
CTATAGTC	0.096 E-score
AGATTAAT	0.346 E-score
AACCGCCC	-0.131 E-score
ATAATCTA	0.352 E-score
ACTAGTCG	0.292 E-score
ATACTAGG	0.225 E-score
AAACCAAA	-0.0651 E-score
GACTAGAA	0.15 E-score

Sequence	binding signal
AAAGTCGA	-0.0163 E-score
TATAACCA	0.27 E-score
CCTATCAA	0.161 E-score
TATACATA	0.37 E-score
ACTAAAAA	0.21 E-score
ATTTACTC	0.0747 E-score
CTATTCTA	0.128 E-score
GGTAGTAA	0.335 E-score
GAAAATAC	0.351 E-score
AATACTGT	0.171 E-score
AAGCAAGG	-0.19 E-score
CTCGAAAG	-0.0828 E-score
CACTATTA	0.268 E-score
GTATTGTA	0.238 E-score
CGCCTATA	0.00134 E-score
AGCAAGCG	-0.0451 E-score
CCTCACCG	-0.0671 E-score
AGCTTAGG	0.072 E-score
CCTATATA	0.123 E-score
AATAACTG	0.195 E-score
ATCTACTG	0.382 E-score
AACTAAAC	0.138 E-score
AGTAAATC	0.262 E-score
ACCAATCC	0.0382 E-score
CTAAATAC	0.351 E-score

Sequence	binding signal
ACCTTCTG	-0.0843 E-score
AGCCGTGC	-0.157 E-score
ACTACTCA	0.281 E-score
CCAACTGC	-0.00979 E-score
ATTAGATA	0.367 E-score
TGGTAGAA	0.468 E-score
CTATTTAA	0.0252 E-score
CTGTCTAA	-0.0397 E-score
GCCATTCA	0.0688 E-score
CACAAGTA	0.183 E-score
AGTTAAGC	-0.0477 E-score
ACGTCACA	-0.0872 E-score
GTAGTTTA	0.382 E-score
TAGTACCA	0.166 E-score
AGGTATGC	0.154 E-score
CAACAGTA	0.316 E-score
CAATATAA	0.213 E-score
AATTTGTA	0.352 E-score
GTCGTTTA	0.0636 E-score
CACTACCA	0.221 E-score
AAAAGGAG	-0.188 E-score
CATATCGA	0.0224 E-score
CGCTCTGA	-0.0888 E-score
CTCCGAAA	-0.0499 E-score
ATAGAGAG	-0.0418 E-score

Sequence	binding signal
ATAATTTC	0.351 E-score
GCTATACA	0.201 E-score
GGTATACA	0.187 E-score
ATACATCA	0.191 E-score
CCTACTAA	-0.00507 E-score
ACTAGACG	-0.0512 E-score
ACGTATAA	0.244 E-score
CTCTAACC	-0.055 E-score
ATTTTACG	0.219 E-score
ACCATCTC	-0.0707 E-score
GATAGAAC	0.278 E-score
GTATACAA	0.308 E-score
TTATAAAA	0.236 E-score
AAGGGTTA	-0.101 E-score
TCTATCAA	0.212 E-score
ATAGACTA	0.186 E-score
CCATCTAG	-0.0113 E-score
CTTATGAC	0.247 E-score
AGGTATAA	0.322 E-score
ACAATTCT	0.149 E-score
ACTATAGC	0.164 E-score
ACAACTCA	0.097 E-score
CATAGCTA	0.306 E-score
CTAGAAAA	0.291 E-score
CGTAGCTC	0.0159 E-score

Sequence	binding signal
AATCTAAC	0.189 E-score
CCAAATGG	-0.148 E-score
AGATATAA	0.183 E-score
CTAAAGAG	0.00604 E-score
AAATTATT	0.296 E-score
GACTATTA	0.157 E-score
ATGTTGTA	0.223 E-score
AAGTATAA	0.142 E-score
AGAGGTGA	-0.164 E-score
ATATAATA	0.452 E-score
ACCCTGTC	-0.0851 E-score
GTAATGGA	0.266 E-score
AGATCTAG	0.167 E-score
AATACTCG	0.085 E-score
ATAGTAGC	0.315 E-score
AAACTAAA	0.324 E-score
GCTATATA	0.389 E-score
AAGTACTA	0.389 E-score
AGAAGTAT	0.334 E-score
ATATCGAT	0.316 E-score
GCATGTAC	0.0911 E-score
ATCGTTTG	-0.0128 E-score
